One may read the inhibition as the change of the read-out against control, counted positive when it falls.

For assay [1], the target named is Calcium/calmodulin-dependent protein kinase type II subunit alpha (Homo sapiens) (UniProt Q9UQM7). The following applies: at 1 µM.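 Further: reported value is a mean percent inhibition of CAMK2A.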
Assay [2] addresses Calcium/calmodulin-dependent protein kinase type II subunit delta (Homo sapiens) (UniProt Q13557). The following applies: at 0.1 µM.
Assay [3] shares this target. The following applies: at 1 µM.
Assay [4] concerns the target T1, Calcium/calmodulin-dependent protein kinase type IV (Homo sapiens) (UniProt Q16566).
T1 sequence (whole entry): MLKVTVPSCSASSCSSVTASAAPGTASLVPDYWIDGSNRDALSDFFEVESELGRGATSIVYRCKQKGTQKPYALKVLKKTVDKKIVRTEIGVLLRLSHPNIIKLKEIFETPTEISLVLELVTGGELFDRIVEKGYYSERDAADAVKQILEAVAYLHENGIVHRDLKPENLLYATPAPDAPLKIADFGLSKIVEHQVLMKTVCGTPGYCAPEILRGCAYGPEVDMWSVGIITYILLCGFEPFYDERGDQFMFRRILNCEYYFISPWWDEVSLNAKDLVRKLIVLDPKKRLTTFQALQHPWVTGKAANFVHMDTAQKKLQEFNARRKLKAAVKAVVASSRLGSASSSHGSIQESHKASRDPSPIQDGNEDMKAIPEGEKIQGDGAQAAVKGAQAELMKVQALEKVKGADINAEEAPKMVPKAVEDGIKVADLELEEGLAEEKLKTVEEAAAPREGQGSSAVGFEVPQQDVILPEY
The following applies: at 0.1 µM.

Assay [5] concerns the target T1, Calcium/calmodulin-dependent protein kinase type IV (Homo sapiens). The following applies: at 1 µM.
The target of assay [6] is T2, Serine/threonine-protein kinase Chk1 (Homo sapiens) (UniProt O14757).
T2 sequence (whole entry): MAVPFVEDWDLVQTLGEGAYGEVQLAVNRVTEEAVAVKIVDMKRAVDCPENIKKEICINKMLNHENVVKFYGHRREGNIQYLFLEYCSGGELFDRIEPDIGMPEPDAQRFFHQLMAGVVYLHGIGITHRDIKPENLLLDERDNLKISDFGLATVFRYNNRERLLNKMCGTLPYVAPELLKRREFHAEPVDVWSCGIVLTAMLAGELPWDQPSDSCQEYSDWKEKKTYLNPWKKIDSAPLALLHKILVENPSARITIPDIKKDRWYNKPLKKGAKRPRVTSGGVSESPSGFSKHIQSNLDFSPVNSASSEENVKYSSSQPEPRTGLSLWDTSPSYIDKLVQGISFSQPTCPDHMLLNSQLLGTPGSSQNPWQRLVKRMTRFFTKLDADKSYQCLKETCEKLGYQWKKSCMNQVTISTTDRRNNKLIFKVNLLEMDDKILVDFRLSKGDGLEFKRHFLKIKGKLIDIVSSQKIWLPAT
The following applies: at 0.1 µM.

Assay [7] has as its target T2, Serine/threonine-protein kinase Chk1 (Homo sapiens). The following applies: at 1 µM.
For assay [8], the target named is Serine/threonine-protein kinase Chk2 (Homo sapiens) (UniProt O96017). The following applies: at 0.1 µM.
Serine/threonine-protein kinase Chk2 (Homo sapiens), sequence (O96017 whole entry): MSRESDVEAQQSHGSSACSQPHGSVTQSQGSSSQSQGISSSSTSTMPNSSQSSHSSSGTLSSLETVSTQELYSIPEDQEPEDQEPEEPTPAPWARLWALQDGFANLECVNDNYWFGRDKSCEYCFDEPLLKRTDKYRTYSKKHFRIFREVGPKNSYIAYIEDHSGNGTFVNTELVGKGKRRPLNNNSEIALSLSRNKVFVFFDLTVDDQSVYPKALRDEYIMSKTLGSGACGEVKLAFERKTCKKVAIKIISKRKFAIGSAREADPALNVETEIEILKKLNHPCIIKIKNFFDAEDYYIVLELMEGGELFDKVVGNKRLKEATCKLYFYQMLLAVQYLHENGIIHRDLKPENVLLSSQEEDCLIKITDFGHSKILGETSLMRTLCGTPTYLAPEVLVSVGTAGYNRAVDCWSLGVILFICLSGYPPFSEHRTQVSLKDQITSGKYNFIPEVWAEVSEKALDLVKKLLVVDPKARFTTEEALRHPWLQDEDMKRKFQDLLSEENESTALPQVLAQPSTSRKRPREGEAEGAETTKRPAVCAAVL
Assay [9] has the same target. The following applies: at 1 µM.
Assay [10] has as its target Death-associated protein kinase 1 (Homo sapiens) (UniProt P53355). The following applies: at 0.1 µM.
Assay [11] shares this target. The following applies: at 1 µM.
Assay [12] deals with T3, Serine/threonine-protein kinase DCLK2 (Homo sapiens) (UniProt Q8N568).
T3 sequence (whole entry): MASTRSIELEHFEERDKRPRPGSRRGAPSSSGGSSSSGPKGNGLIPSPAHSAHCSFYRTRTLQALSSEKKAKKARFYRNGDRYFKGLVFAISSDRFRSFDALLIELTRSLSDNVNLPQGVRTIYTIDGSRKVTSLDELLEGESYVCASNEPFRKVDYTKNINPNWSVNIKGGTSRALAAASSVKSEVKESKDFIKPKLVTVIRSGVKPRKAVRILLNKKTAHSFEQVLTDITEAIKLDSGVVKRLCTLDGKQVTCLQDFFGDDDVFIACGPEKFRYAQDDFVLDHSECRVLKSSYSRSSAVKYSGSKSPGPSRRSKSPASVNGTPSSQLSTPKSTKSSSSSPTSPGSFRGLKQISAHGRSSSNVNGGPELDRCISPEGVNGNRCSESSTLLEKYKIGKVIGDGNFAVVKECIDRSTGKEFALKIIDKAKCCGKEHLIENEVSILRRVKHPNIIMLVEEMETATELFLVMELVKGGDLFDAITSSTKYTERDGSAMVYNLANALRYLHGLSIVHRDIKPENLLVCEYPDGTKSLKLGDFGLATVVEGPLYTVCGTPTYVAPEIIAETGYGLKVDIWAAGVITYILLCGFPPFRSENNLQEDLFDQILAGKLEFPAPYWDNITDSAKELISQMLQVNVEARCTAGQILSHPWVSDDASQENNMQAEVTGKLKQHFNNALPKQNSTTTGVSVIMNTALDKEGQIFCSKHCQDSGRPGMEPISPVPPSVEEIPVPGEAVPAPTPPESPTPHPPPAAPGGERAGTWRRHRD
The following applies: at 0.1 µM.

Assay [13] concerns the target T3, Serine/threonine-protein kinase DCLK2 (Homo sapiens). The following applies: at 1 µM.
The target in assay [14] is MAP kinase-activated protein kinase 2 (Homo sapiens) (UniProt P49137). The following applies: at 0.1 µM.
MAP kinase-activated protein kinase 2 (Homo sapiens), sequence (P49137 whole entry, looked up): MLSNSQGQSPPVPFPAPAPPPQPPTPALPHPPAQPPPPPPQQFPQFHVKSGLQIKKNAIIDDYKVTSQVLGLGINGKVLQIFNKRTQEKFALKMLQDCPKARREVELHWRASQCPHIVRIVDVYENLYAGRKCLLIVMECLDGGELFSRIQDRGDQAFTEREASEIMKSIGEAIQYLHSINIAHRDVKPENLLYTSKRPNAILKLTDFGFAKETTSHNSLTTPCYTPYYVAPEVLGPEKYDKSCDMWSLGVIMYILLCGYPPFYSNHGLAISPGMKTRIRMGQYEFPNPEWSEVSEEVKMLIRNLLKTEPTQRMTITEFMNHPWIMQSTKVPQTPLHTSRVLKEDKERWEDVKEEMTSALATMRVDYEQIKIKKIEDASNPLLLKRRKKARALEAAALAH
Assay [15] shares this target. The following applies: at 1 µM.
Assay [16] addresses MAP kinase-activated protein kinase 3 (Homo sapiens) (UniProt Q16644). The following applies: at 0.1 µM.
The target is the same in assay [17]. The following applies: at 1 µM.
Assay [18] deals with Serine/threonine-protein kinase MARK1 (Homo sapiens) (UniProt Q9P0L2). The following applies: at 0.1 µM.
Serine/threonine-protein kinase MARK1 (Homo sapiens), sequence (Q9P0L2 whole entry, looked up): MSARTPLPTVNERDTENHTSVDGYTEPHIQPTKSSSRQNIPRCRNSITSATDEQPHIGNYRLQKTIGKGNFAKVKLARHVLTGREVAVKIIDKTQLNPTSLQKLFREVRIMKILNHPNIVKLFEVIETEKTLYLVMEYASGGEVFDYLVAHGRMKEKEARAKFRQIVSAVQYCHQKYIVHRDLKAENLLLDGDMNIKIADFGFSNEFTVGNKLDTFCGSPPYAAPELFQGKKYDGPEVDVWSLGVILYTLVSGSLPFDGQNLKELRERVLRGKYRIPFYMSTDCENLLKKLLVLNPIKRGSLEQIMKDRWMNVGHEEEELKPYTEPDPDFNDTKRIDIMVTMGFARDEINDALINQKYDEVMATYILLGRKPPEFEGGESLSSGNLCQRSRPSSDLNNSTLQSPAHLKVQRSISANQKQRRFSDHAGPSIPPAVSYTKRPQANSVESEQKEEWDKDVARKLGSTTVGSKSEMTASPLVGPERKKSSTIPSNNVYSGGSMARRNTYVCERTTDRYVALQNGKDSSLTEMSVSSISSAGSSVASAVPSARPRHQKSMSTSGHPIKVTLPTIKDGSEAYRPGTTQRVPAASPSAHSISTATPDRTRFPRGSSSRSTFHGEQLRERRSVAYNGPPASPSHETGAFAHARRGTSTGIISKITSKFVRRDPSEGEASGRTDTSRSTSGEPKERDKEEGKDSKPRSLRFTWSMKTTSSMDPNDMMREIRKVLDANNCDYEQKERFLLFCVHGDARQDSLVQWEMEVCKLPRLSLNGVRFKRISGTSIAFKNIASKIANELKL
The target is the same in assay [19]. The following applies: at 1 µM.
In assay [20] the target is MAP/microtubule affinity-regulating kinase 3 (Homo sapiens) (UniProt P27448). The following applies: at 0.1 µM.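 Further: mean percent inhibition of MARK3 kinase activity, measured within the GSK PKIS screening panel.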
MAP/microtubule affinity-regulating kinase 3 (Homo sapiens), sequence (P27448 whole entry, looked up): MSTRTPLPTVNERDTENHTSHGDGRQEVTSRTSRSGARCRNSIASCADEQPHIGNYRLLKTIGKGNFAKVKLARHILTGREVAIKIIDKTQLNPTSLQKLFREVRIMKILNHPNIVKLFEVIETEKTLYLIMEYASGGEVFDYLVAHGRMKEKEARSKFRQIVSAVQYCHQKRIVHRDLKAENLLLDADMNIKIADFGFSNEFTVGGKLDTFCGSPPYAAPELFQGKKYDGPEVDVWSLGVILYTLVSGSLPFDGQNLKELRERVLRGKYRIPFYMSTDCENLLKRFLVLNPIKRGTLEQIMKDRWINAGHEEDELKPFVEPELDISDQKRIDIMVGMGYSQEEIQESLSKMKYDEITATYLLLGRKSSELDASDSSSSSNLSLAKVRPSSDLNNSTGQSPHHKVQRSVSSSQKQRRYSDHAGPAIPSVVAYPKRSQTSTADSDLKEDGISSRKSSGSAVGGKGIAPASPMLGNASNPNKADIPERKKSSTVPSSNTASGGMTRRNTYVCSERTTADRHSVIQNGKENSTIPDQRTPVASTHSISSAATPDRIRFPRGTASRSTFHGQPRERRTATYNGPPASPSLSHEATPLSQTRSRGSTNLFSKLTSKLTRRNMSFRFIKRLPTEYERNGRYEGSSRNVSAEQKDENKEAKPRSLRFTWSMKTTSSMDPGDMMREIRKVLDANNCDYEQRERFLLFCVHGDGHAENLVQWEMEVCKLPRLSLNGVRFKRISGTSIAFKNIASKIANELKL

Calcium/calmodulin-dependent protein kinase type II subunit delta (Homo sapiens), sequence (Q13557 whole entry): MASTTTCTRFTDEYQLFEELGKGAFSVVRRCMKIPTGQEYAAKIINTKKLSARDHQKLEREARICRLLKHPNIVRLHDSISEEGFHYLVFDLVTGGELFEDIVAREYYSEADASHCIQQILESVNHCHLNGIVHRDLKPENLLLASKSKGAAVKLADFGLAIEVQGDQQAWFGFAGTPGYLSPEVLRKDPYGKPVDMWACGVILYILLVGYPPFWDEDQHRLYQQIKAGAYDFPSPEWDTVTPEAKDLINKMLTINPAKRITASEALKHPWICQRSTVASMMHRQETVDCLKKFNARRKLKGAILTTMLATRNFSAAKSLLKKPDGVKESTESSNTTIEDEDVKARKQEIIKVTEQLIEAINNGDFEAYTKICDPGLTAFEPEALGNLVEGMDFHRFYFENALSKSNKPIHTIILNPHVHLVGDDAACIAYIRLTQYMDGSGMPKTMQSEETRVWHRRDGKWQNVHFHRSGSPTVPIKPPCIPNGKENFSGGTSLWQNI
Death-associated protein kinase 1 (Homo sapiens), sequence (P53355 whole entry, looked up): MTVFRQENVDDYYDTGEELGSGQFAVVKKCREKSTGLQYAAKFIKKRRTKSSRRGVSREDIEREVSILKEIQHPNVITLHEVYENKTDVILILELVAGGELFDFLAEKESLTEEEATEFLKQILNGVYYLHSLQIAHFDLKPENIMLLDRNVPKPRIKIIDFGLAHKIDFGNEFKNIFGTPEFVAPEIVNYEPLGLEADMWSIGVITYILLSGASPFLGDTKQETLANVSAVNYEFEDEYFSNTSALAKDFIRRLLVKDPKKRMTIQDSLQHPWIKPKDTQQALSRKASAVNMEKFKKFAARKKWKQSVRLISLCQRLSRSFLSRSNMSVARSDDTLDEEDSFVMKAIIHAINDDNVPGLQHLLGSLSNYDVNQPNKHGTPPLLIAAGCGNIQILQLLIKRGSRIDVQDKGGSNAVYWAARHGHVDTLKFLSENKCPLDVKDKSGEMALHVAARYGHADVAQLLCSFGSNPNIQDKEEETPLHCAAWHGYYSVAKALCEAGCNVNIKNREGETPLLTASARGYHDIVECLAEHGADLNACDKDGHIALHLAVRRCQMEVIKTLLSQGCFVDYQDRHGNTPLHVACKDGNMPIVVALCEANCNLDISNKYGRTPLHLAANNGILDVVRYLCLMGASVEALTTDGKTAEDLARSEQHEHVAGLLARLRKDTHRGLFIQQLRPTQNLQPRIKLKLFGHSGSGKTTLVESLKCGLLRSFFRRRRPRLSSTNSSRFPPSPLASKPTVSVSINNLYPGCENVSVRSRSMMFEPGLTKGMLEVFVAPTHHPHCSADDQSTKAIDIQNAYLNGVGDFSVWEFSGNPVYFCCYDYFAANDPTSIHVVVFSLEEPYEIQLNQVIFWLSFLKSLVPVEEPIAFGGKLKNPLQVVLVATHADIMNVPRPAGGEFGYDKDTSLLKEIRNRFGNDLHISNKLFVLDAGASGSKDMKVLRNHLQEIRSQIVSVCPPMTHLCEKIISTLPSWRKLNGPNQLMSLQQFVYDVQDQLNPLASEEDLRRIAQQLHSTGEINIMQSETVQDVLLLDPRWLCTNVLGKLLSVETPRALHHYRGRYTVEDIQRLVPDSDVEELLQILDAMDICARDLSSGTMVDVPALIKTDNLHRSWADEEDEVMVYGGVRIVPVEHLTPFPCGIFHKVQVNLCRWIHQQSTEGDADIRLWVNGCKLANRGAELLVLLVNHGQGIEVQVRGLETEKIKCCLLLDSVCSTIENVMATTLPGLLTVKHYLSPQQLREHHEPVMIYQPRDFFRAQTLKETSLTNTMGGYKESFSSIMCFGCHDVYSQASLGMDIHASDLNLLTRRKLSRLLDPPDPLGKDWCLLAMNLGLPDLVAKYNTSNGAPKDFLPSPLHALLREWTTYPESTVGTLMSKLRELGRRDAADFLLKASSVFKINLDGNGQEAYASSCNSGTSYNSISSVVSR
Calcium/calmodulin-dependent protein kinase type II subunit alpha (Homo sapiens), sequence (Q9UQM7 whole entry): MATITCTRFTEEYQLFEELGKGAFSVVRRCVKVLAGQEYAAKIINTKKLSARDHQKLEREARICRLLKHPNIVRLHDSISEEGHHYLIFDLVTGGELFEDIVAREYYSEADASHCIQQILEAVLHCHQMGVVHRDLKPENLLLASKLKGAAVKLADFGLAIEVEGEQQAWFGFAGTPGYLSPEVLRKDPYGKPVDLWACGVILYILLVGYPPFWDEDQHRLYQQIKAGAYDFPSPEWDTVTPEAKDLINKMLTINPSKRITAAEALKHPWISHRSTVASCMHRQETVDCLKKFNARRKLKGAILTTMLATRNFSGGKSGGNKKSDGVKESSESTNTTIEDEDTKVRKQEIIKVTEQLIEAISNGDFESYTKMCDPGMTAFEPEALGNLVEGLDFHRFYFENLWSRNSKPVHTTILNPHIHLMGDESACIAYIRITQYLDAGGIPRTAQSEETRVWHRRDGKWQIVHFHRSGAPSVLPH

Regarding `CS(=O)(=O)Nc1cccc(-c2ccc3c(NC(=O)C4CC4)n[nH]c3c2)c1`, the inhibition in assay [1] was 2.85%; in assay [2] it was 3.31%; in assay [3] it was 3%; in assay [4], 1.21%; in assay [5], 0.65%; in assay [6], 1.78%. In addition, the inhibition came to 1.91% in [7]; 0.51% in assay [8]; 0.84% in assay [9]; 1.43% in assay [10]; 3.29% in assay [11]; 2.43% in assay [12]. The inhibition in [13] is 1.35%; in assay [14], 0.07%; in [15] it was 0.38%; in assay [16], -0.07%; in [17], 0.93%; in assay [18], 0.98%. The figures for the inhibition in [19] and in assay [20] were 3.49% and 1.49%, respectively.

On to `CCCN1CCCC(c2ccc(Nc3nc(Nc4cc(F)ccc4C(N)=O)c4cc[nH]c4n3)c(OC)c2)C1` (stereo not given), for which the inhibition in assay [1] was 44.9%; in [2], 26.9%; in [3] it was 72.8%; in assay [4], 7.83%; in assay [5], 36.1%; in [6], -4.38%. Moreover, the inhibition in assay [7] came out at 8.07%; in assay [8], 48.9%; in assay [9], 79.1%; in assay [10] it was 3.54%; in assay [11], 47.1%; in [12] it was 2.57%. In addition, the inhibition came to 7.08% in assay [13]; 2.17% in [14]; 3.54% in assay [15]; 8.62% in assay [16]; 17.3% in [17]; 11% in assay [18]. The results for the inhibition in assay [19] and in [20] were 52.9% and 19.9%, respectively.

On to `NS(=O)(=O)c1cccc(-c2cc3ccncc3cc2OCc2ccccc2)c1`, for which the inhibition in assay [1] is 4.81%; in [2], 4.83%; in assay [3], 5.07%; in [4], 0.13%; in assay [5], -0.46%; in assay [6] it was 5.29%. Moreover, the inhibition in assay [7] was 6.26%; in [8], 3.17%; in [9], 5.38%; in assay [10], 6.37%; in assay [11] it was 7.29%; in [12], 0.9%. In addition, the inhibition in assay [13] came out at 0.91%; in assay [14] it was 2.83%; in assay [15], 3.32%; in assay [16], 4.06%; in assay [17], 3.27%; in [18] it was 5.91%. The inhibition amounted to 9.52% in assay [19] and 5.98% in assay [20].

In the case of `[O-][S+]1CCN(Cc2ccc(-c3ccc4ncnc(Nc5ccc(OCc6ccccc6)c(Cl)c5)c4c3)o2)CC1`, the inhibition is -1.1% in assay [1]; 0.81% in [2]; 1.03% in assay [3]; -1.57% in [4]; -1.23% in assay [5]; 3.06% in assay [6]. For the same compound, the inhibition in [7] was -0.08%; in [8], 1.32%; in assay [9], 2.85%; in assay [10], 1.85%; in assay [11], 0.97%; in [12], 0.43%. For the same compound, the inhibition in [13] was 1.8%; in [14], 1%; in assay [15], 0.44%; in assay [16], 6.01%; in [17] it was 8.71%; in [18], 1.37%. The inhibition in assay [19] is 2.21%; in assay [20] it was -0.92%.

For the compound `COc1cc(/C=N/Nc2ncnc3c2cnn3C(C)C)ccc1O`, the inhibition in assay [1] was 0.99%; in assay [2], 0.75%; in assay [3], 3.93%; in [4], 0.62%; in assay [5], -1.97%; in assay [6] it was 3.18%. Moreover, the inhibition was 4.84% in assay [7]; 0.04% in assay [8]; 1.88% in [9]; 1.63% in assay [10]; 0.9% in assay [11]; 2.33% in [12]. Moreover, the inhibition in assay [13] amounted to 1.29%; in assay [14] it was 0.78%; in assay [15], 0.4%; in assay [16], 0.97%; in assay [17], 0.08%; in [18], 2.39%. The inhibition in assay [19] was 4.77%; in assay [20], 0.28%.

For the origin of these results see ChEMBL document CHEMBL1961873, “Compounds: GSK PKIS; Assays: Nanosyn kinase panel” (2012).
